Assay outcomes: PubChem BioAssay, several laboratories
MEKK2mut PB1 HTS – MEK5 binding signal on mutant MEKK2 PB1, primary screen, biochemical, multiplex bead flow cytometry, Alexa488-MEK5; Alexa488-MEK5 binding to MEKK2 mutant; percent response, % at 10 µM; 0.35% of 290,000 active; in the data active = percent response above about 24%, passing the limit was not always enough
MEKK3 PB1 HTS – modulators of MEKK3-MEK5 PB1 binding, primary screen, biochemical, wildtype MEKK3, multiplex bead flow cytometry, Alexa488-MEK5; Mitogen-activated protein kinase kinase kinase 3 (Homo sapiens), Q99759; bead-based flow cytometry, Alexa488-MEK5 binding to MEKK3; actives lie on both sides; 0 = blocked by unlabeled MEK5, 100 = vehicle; binding response (% of control), % at 10 µM; 1.4% of 290,000 active;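 active = binding response more than 3 SD above or below the average of its plate-row segment, actives on both sides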;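 note: Alexa488 bead fluorescence after subtracting the streptavidin-only scavenger bead signal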
PREPL inh – PREPL enzyme inhibitors, primary screen, biochemical, fluorescence polarization. recombinant PREPL, fluorescence polarization activity-based probe. inhibition, % at 5.96 µM. 0.68% of 320,000 active. AID 2751, 2010; in the data active = inhibition above about 43%;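 note: 0% = enzyme with DMSO and 100% = wells lacking enzyme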
ATG4B inh – ATG4B protease inhibitors, primary screen, biochemical, fluorescence, uHTS; Cysteine protease ATG4B (Homo sapiens), Q9Y4P1; ATG4B cleavage of LC3-PLA2, NBD-HPC fluorescence, 1 h; inhibition, % at 8.33 µM; 0.51% of 340,000 active; AID 504462, 2011; in the data active = inhibition above about 40%
Target sequence (Q9Y4P1 whole entry, looked up): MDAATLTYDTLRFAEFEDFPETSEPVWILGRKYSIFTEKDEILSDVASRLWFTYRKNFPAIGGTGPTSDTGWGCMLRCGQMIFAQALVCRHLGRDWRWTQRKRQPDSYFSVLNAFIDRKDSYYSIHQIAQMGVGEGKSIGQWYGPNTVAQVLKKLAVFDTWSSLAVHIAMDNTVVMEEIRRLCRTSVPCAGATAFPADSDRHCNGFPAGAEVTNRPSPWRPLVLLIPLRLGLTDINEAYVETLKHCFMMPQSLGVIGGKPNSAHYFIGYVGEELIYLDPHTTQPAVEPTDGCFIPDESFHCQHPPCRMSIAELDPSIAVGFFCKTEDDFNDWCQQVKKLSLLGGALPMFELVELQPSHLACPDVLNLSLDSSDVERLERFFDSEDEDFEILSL
UBC13 inh – UBC13 polyubiquitin chain formation inhibitors, primary screen, biochemical, TR-FRET, uHTS. inhibition, % at 20 µM. 0.47% of 330,000 active; in the data active = inhibition above about 45%, passing the limit was not always enough
Target sequence (P61088 whole entry, looked up): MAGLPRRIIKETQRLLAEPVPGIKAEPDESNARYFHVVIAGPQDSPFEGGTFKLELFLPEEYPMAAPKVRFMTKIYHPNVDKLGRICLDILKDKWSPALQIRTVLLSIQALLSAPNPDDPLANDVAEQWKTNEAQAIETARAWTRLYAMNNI
MEKK2 WT-MEK5 – modulators of MEK5 binding to wildtype MEKK2, primary screen, biochemical, multiplex bead flow cytometry, Alexa488-MEK5; Mitogen-activated protein kinase kinase kinase 2 (Homo sapiens), Q9Y2U5; Alexa488-MEK5 binding to MEKK2 WT; actives lie on both sides; binding response (% of control), % at 10 µM; 1.1% of 290,000 active; in the data active = binding response below about 67% or above about 130%
MEKK2wt confirm – modulators of MEK5 binding to wildtype MEKK2, confirmation, biochemical, single concentration, multiplex bead flow cytometry. shares compounds with MEKK3 PB1 HTS. Alexa488-MEK5 binding to MEKK2 WT; actives lie on both sides. binding response (% of control), % at 10 µM. 2.4% of 5,900 active. AID 1892, 2009; in the data active = binding response below about 16% or above about 210%; inactive = in between
MEKK2mut confirm – mutant MEKK2 PB1-MEK5 binding signal retest – biochemical, single concentration, multiplex bead flow cytometry, confirmation; shares compounds with MEKK3 PB1 HTS; Alexa488-MEK5 binding to MEKK2 mutant; percent response, % at 10 µM; 2% of 5,900 active; in the data active = percent response mostly above about 71%, no sharp cut-off; inactive = mostly below about 38%;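 note: higher means compound restores mutant binding toward wildtype level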
MEKK3-MEK5 inh – MEKK3 wild-type PB1 binding to MEK5, inhibitors, confirmation, biochemical, bead multiplex flow cytometry, single concentration, wildtype | shares compounds with MEKK3 PB1 HTS | binding response (% of control), % at 10 µM | Alexa488-MEK5 binding to MEKK3; hits give low values | 1.8% of 5,900 active | AID 1894, 2009;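 active = binding response below 72% of control, or above a set upper limit, though filed actives all read lower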;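 note: 100% = DMSO only wells and 0% = binding blocked by excess unlabeled MEK5; lower values mean stronger disruption of MEK5 binding to MEKK3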
Numbers without * were called inactive; / = no result given; [ ] = remark or other dose. Shown are actives, neighbours in structure and some others; about 3.1% of the full set was active somewhere.

SMILES | MEKK2mut PB1 HTS | MEKK3 PB1 HTS | PREPL inh | ATG4B inh | UBC13 inh | MEKK2 WT-MEK5 | MEKK2wt confirm | MEKK2mut confirm | MEKK3-MEK5 inh
COc1ccccc1-c1ccc(NC2CCCCC2)nn1 | -8 | 81*[inhibitor] | 0 | -4 | 12 | 83 | 103 | 3 | 103
O=C(Nc1cccc(S(=O)(=O)N2CCOCC2)c1)[C@@H]1CCCN1S(=O)(=O)c1ccc(Cl)cc1 | 1 | 153* | 6 | -13 | -2 | 111 | 109 | 15 | 107
CCCCN(C)C(=O)C1CCN(Cc2cccnc2)CC1 | 27* | 112 | 11 | -3 | -2 | 118 | 96 | -5 | 102
Cc1cccc(NS(=O)(=O)c2cccs2)c1 | -3 | 93 | 15 | 2 | 7 | 91 | / | / | /
CCCOc1cccc(C(=O)NC(=S)Nc2cccc(NC(=O)c3ccccc3Cl)c2)c1 | -1 | 113 | -19 | -1 | -3 | 99 | / | / | /
COc1ccc(-c2cc(=O)c3cc(O)ccc3o2)cc1 | 2 | 94 | -8 | -15 | 10 | 91 | / | / | /
Cc1onc(-c2ccccc2)c1C(=O)OCC(=O)N(C)c1ccccc1 | / | / | 3 | -18 | 13 | / | / | / | /
O=C(NC1CCCCC1)C(c1cccs1)N(C(=O)c1ccco1)c1ccc2c(c1)OCCO2 (stereo unspecified) | 2 | 60*[inhibitor] | 9 | -1 | 1 | 91 | 90 | -3 | 96
CN(C)c1ccc(/C=C2\C(=N)N3C(=NC2=O)Sc2cc(S(C)(=O)=O)ccc23)cc1 | 4 | 94 | -1 | / | -102 | 84 | / | / | /
CCOc1ccccc1CN1CCN(Cc2ccc(C)o2)CC1CCO (stereo unspecified) | -7 | 99 | 10 | -7 | -11 | 87 | / | / | /
COc1ccc(N(C)C(=O)c2cc3c(Cl)nc4ccccc4c3s2)cc1 | 9 | 99 | -11 | 3 | -9 | 113 | / | / | /
N=c1scc(-c2ccccc2)n1/N=C/c1ccco1 | 55* | 103 | 15 | 18 | -6 | 108 | 87 | -2 | 95
O=C(COC(=O)c1cc(=O)[nH]c2ccccc12)NC(=O)c1ccccc1 | / | / | 3 | 0 | -3 | / | / | / | /
COc1ccc(NC(=O)CC(Cc2ccccc2)C(=O)O)cc1 (stereo unspecified) | -8 | 92 | -3 | -4 | 5 | 90 | / | / | /
COc1ccc(C2N(c3ccc4c(c3)OCCO4)C(=O)C2(F)F)cc1OC (stereo unspecified) | -10 | 93 | -9 | 2 | 19 | 92 | / | / | /
COc1cc(S(=O)(=O)n2nc(C)cc2C)c(OC)cc1Cl | -27 | 2.0*[inhibitor] | 1 | 2 | -1 | -2.0*[inhibitor] | 102 | 0 | 99
CCN(CC)Cc1c(C(=O)N/N=C/c2c(Cl)cccc2Cl)nnn1-c1nonc1N | -10 | 94 | 12 | -9 | -1 | 91 | / | / | /
O=C(COc1cc2oc(=O)cc(-c3ccccc3)c2cc1Cl)NCCN1CCOCC1 | 2 | 101 | 4 | -2 | 2 | 104 | / | / | /
CCOc1ccc2nc(NCCCNS(=O)(=O)c3ccc(C)cc3)c(C#N)cc2c1 | 4 | 130* | -1 | -15 | 0 | 94 | 97 | 0 | 105
CCOc1ccc(/C=N/Nc2ccc(C(F)(F)F)cc2[N+](=O)[O-])cc1O | -6 | 106 | 13 | 5 | -65 | 93 | / | / | /
Cc1ccc(C(=O)NC(=S)Nc2nc(-c3cccc([N+](=O)[O-])c3)cs2)c(Cl)c1 | -16 | 45*[inhibitor] | -6 | 22 | 13 | 51 | 103 | -2 | 103
Cc1ccc(NC(=O)CN(C)C(=O)CN2C(=O)NC(C)(c3ccccc3)C2=O)cc1 (stereo unspecified) | -5 | 79*[inhibitor] | 3 | 7 | 5 | 91 | 101 | 3 | 101
Cc1cccc(OCCCC(=O)NCCc2ccccc2)c1 | 0 | 137* | -14 | 7 | -14 | 108 | 105 | 4 | 104
Clc1ccc(/C(Cc2nc3ccccc3[nH]2)=N\Nc2ccccc2)cc1 | 42 | 110 | 4 | 6 | -14 | 153* | 138 | 13 | 108
COC(=O)[C@@]12CCCCN1[C@H](c1ccc(-c3ccccc3)cc1)[C@H]1C(=O)N(C)C(=O)[C@H]12 | / | / | 3 | 2 | 8 | / | / | / | /
SMILES | MEKK2mut PB1 HTS | MEKK3 PB1 HTS | PREPL inh | ATG4B inh | UBC13 inh | MEKK2 WT-MEK5 | MEKK2wt confirm | MEKK2mut confirm | MEKK3-MEK5 inh
COc1ccc(CCNC(=O)CC2SC(=NCCC(C)C)NC2=O)cc1OC (stereo unspecified) | 0 | 150* | -6 | -7 | 20 | 107 | 102 | 4 | 103
Cc1ccc(NC(=O)OCc2cccs2)cc1 | 0 | 100 | -9 | / | 6 | 98 | / | / | /
O=C(CSc1nnnn1-c1ccccc1)NCCCN1CCCC1=O | / | / | 34 | -3 | 2 | / | / | / | /
O=C(Nc1cc(C(F)(F)F)ccc1F)C1CCCCC1 | -18 | 72*[inhibitor] | 6 | 7 | 2 | 80 | 92 | -4 | 94
CC1(C)CC(NC(=O)c2cccc(S(=O)(=O)Nc3cccc(Cl)c3)c2)CC(C)(C)N1 | / | / | -2 | -1 | 33 | / | / | / | /
CSc1nc(C)c(C(=O)Nc2ccccc2)c(-c2ccco2)c1C#N | -16 | 27*[inhibitor] | -6 | -5 | 4 | 16*[inhibitor] | 98 | -1 | 102
COc1ccc(/C=N/NC(=O)CCC(=O)Nc2ccccc2)cc1OC | 3 | 107 | -5 | -13 | 3 | 101 | / | / | /
CCOC(=O)CSc1c(-c2ccc(Cl)cc2)[nH]c2ccccc12 | 8 | 155* | 18 | 2 | -5 | 109 | 103 | -4 | 97
Cc1ccc2nc(N(CCCN(C)C)C(=O)c3ccco3)sc2c1 | 33 | 231* | -72 | -6 | -8 | 121 | 109 | 12 | 107
CCN(CC)CCOC(=O)c1ccc(NC(=O)CCCN2C(=O)/C(=C\c3cccs3)SC2=S)cc1 | 17 | 102 | 21 | -3 | 13 | 154* | 147 | 28 | 93
